High-throughput results from PubChem.
Only some compounds are listed: those with a hit (about 3% of all), similar ones and a draw of the others.
DRD3 agonist – qHTS of D3 Dopamine Receptor Agonist: qHTS | D(3) dopamine receptor (Homo sapiens), P35462 | D3R DiscoveRx beta-arrestin cells, luminescence, 90 min | max activation, % | 410,000 tested, 0.58% active; in the data active = max activation above about 30%
Target sequence (P35462 whole entry, looked up): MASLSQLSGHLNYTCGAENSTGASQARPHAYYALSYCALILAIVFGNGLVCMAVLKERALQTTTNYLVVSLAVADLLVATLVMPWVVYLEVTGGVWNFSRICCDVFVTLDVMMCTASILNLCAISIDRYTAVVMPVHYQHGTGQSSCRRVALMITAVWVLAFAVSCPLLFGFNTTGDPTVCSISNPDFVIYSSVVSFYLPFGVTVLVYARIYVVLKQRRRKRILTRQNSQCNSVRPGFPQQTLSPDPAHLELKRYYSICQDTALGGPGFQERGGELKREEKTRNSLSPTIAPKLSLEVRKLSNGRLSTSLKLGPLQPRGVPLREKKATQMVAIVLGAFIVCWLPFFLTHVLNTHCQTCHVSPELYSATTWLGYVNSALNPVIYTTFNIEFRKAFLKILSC
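Agonist-mode cell screen: cells plated at 1500/well and incubated overnight at 37 °C, then exposed to library compounds for 90 min at 37 °C. Detection reagent was added for 30–60 min at room temperature, and luminescence was read.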
Glioma ERSR ind – qHTS for Inducers of the Endoplasmic Reticulum Stress Response (ERSR) in Human Glioma: qHTS; U87-MG GRP78 promoter luciferase reporter, 16 h; AID 602332, 2012; Potency, µM, hits mostly activators; 420,000 tested, 0.02% active; also: series mostly up to about 76 µM; nearly all actives have a fitted effect of over 35% in size
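Stably transfected U87-MG glioma cells carrying a GRP78-based luciferase sensor; 16 h compound incubation. Luminescence end-point read 10 min after Bright-Glo addition at room temperature.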
DRD3 antagonist – qHTS of D3 Dopamine Receptor Antagonist: qHTS. D3R cells, DiscoveRx beta-arrestin luminescence, antagonist mode; hits give low values. 360,000 tested, 2.5% active. AID 652054, 2013. max response, negative = inhibition, %; in the data active = max response below about -50%; inconclusive = no clear call, values can overlap the other calls
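Cells expressing the human receptor were seeded at 1500 cells/well, incubated overnight at 37 degrees C in 5% CO2, then exposed to library compounds with dopamine controls for 90 minutes at 37 degrees C before luminescent detection.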
Nrf2 activator – qHTS of Nrf2 Activators; Potency, µM (titrated, usually from 46.1 µM), most hits filed as activators; AREc32 ARE-luciferase reporter (MCF7-derived line), luminescence, 24 h; 410,000 tested, 0.31% active; AID 624171, 2012; also: nearly all actives have a fitted effect of over 65% in size
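Reporter line AREc32 (ARE-Fluc), seeded overnight in OPTI-MEM with 5% FBS; compound pin-transferred, 24 hr at 37 deg C, 5% CO2; luminescent read-out.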
A number is an active result; n = inactive; u = inconclusive; x = not tested or not shown; [ ] = remark or other dose. Unless noted, calls follow the shape of the dose curve; as a rule, active = well fitted curve in the direction sought with a large enough effect; inconclusive = small, poorly fitted or top-dose-only effect, or another doubt; inactive = no such curve, though single readings can be large; an effect the other way counts as inactive or inconclusive.

SMILES	DRD3 agonist	Glioma ERSR ind	DRD3 antagonist	Nrf2 activator
O=C1c2ccccc2NC(c2ccc(Cl)cc2Cl)N1Cc1ccccc1 (configuration not stated)	n	n	-53	n
Fc1cccc(Cc2c(-c3ccccc3)nc3c(Cl)cc(C(F)(F)F)cn23)c1	62	n	n	n
CC(CCc1ccc(O)cc1)NCc1ccc(Br)cc1 (configuration not stated)	80.0	n	n	n
C=CCc1ccc(OCCCCN2CC(C)CC(C)C2)c(OC)c1 (configuration not stated)	n	n	-104.5	n
O=C(O)C1C2C=CC(C2)C1C(=O)NCc1ccco1 (configuration not stated)	n	n	n	n
COc1ccc(C(=O)C2CCCN(Cc3cc(Cl)ccc3O)C2)c(OC)c1 (configuration not stated)	n	n	-54	n
Clc1cccc(CN2CCc3c([nH]c4ccccc34)C2)c1Cl	n	u	n	n
COC(=O)c1c(OCc2ccccn2)cc(=O)n2c1CCN(Cc1cccc(C(F)(F)F)c1)CC2	x	n	x	x
CCN(C(=O)COC(=O)c1cccnc1Nc1cccc(C(F)(F)F)c1)C1CCS(=O)(=O)C1 (configuration not stated)	n	n	n	11.2µM
Cc1ccc(C(=O)N2CCN(Cc3ccc4c(c3)OCO4)CC2)cc1C	n	n	-62	n
CC(=O)OCC(=O)[C@@]1(O)[C@H](C)C[C@H]2[C@@H]3C[C@H](F)C4=CC(=O)C=C[C@]4(C)[C@H]3[C@@H](O)C[C@@]21C	n	x	x	x
O=C(O)c1ccc(N2C(=O)/C(=C/C=C/c3ccccc3)SC2=S)cc1	n	n	n	n
Cc1cc2ccccc2n1CCNC(=O)c1ccccc1F	n	n	x	n
Brc1ccccc1-c1nnc(-c2cccnc2)o1	n	n	n	15.8µM
Cc1nc([N+](=O)[O-])cn1CC(O)c1ccc2c(c1)OCCO2 (configuration not stated)	x	n	x	x
COc1ccccc1N1CCN(C(=O)c2ccc(CN3CCc4ccccc4C3)cc2)CC1	n	n	-67	n
Cc1ccc(S(=O)(=O)N2CCOCC2)cc1NC(=O)CNCc1ccccc1Cl	35	n	n	n
Cc1cc(F)ccc1-c1cc(C(=O)NCc2ccc(C(F)(F)F)cc2)[nH]n1	n	n	u	n
Cc1cc2nc(N3CCC(NC(C)c4nc(-c5ccccn5)no4)CC3)nc(C)c2cc1C (configuration not stated)	x	n	x	x
NC(=O)c1ccc(CN2CCc3ccccc3C2)cc1	n	n	-82	n[9.22 µM]
O=C1C2CCCCN2C(=O)N1CCCCN1CCN(c2cccc(Cl)c2)CC1 (configuration not stated)	n	n	-60	n
Clc1ccc(/C=C/c2ccnc3ccccc23)c(Cl)c1	x	n	x	x
Cc1c(C)c(C)c(/C=C/c2ccnc3ccccc23)c(C)c1C	x	n	x	x
Nc1ncnc2c1ncn2[C@@H]1O[C@H](CNC(=O)[C@@H]2CCCN2S(=O)(=O)c2ccc(F)cc2)[C@@H](O)[C@H]1O	36.6	n	n	n
NC(N)=NCCCC(N)C(=O)O (configuration not stated)	x	n	x	x
SMILES	DRD3 agonist	Glioma ERSR ind	DRD3 antagonist	Nrf2 activator
Cn1c(-c2ccc(Br)cc2)cnc1NCc1cccnc1	n	n	-62	n
O=C(C1CCN(Cc2ccccc2)CC1)N1CCN(C/C=C/c2ccccc2)CC1	n	n	-54	n
CCc1nc2ccc(C(=O)NC3CCN(C)CC3)cn2c1N(C)CCC(C)C	n	n	n	n
COC(=O)[C@@H]1C[C@@H](NC(=O)c2cnsn2)CN1Cc1ccc(Cl)cc1	x	n	x	x
COc1ccc(CCCNC(=O)C2(C)Cc3c(-c4ccc(NC(C)=O)cc4)ccnc3O2)cc1 (configuration not stated)	n	n	-62	n
Cc1ccc2c(CC(=O)N3CCOc4ccc(CN5CCOCC5)cc4C3)cc(=O)oc2c1	x	n	x	x
